Bioassay records from PubChem BioAssay.
HIV Env fusion: inhibitors of HIV-1 Env-driven cell-cell fusion, primary screen, HeLa-JRFL effector, CEM21 target cells, luciferase | inhibition, % at 12.3 µM | hit rate 1.1% among 360,000;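 active means mean replicate inhibition score of at least 50 and every replicate individually at or above 50; inconclusive means only one of the two criteria met; inactive means mean below 50 and not all replicates reaching 50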
ALR H2O2 inh: inhibitors of human ALR sulfhydryl oxidase, primary screen, biochemical, H2O2 detection, HRP-luminol luminescence, single point; inhibition, % (no concentration beside the values); AID 485317, 2010; purified ALR, DTT oxidation; hit rate 3.8% among 290,000;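 active means mean replicate inhibition above about 79%, with every replicate also reaching it, limit read from the data; inconclusive means only one of the two criteria met; inactive means mean below limit and not every replicate reaching it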
F508del corr: F508del CFTR correction, initial screen, CFBE line, single point; CFBE cells, YFP halide quenching; stimulated with forskolin plus potentiator P3; % fluorescence drop versus neutral controls; activity (quench increase), % at 7.58 µM; hit rate 0.36% among 350,000;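 active means mean added fluorescence quench of at least 8% versus neutral control, with both replicates also reaching 8%; inconclusive means only one of the mean or replicate conditions met; inactive means mean below 8% and not both replicates reaching 8%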;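 further: cells transiently co-express mutant CFTR-F508del with the halide-sensitive YFP; corrector assay measuring rescue of mutant channel to the surface after 24 h compound exposure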
PglD DTNB: C. jejuni PglD acetyltransferase inhibitors, primary screen, biochemical, DTNB colorimetric, single point; UDP-N-acetylbacillosamine N-acetyltransferase PglD (Campylobacter jejuni); purified PglD enzyme, DTNB colorimetric CoA detection; inhibition, % at 12.5 µM; hit rate 0.098% among 360,000; AID 602405, 2012; in the data active means inhibition above about 16%, passing the limit was not always enough; inconclusive means no clear call, values can overlap the other calls
CASP6 VEID inh: human caspase-6 inhibitors, primary screen, biochemical, VEID-R110 fluorescence, single point, set 2 | purified caspase-6, Z-VEID-R110 cleavage fluorescence | inhibition, % at 12.5 µM | hit rate 0.53% among 350,000;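 active means mean inhibition across replicates at least about 35%, with every replicate also reaching that limit, limit read from the data; inconclusive means only one of the two criteria met; inactive means neither criterion met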
NSD2 inh: NSD2 histone methyltransferase inhibitors, primary screen, biochemical, AlphaScreen, single concentration, set 2. hit rate 0.54% among 310,000. inhibition, % at 12.5 µM. NSD2 peptide methylation, 120 min; in the data active means inhibition above about 50%
Hits are given with their value; – = inactive; ? = inconclusive; · = not tested or not shown. Only some compounds are listed: those with a hit (about 4.1% of all), similar ones and a draw of the others.

SMILES	HIV Env fusion	ALR H2O2 inh	F508del corr	PglD DTNB	CASP6 VEID inh	NSD2 inh
CC(C)(C)N1C(=O)NC(=O)/C(=C\c2ccc3c(c2)CCN3CCCCl)C1=O	–	90.2	–	–	–	–
C=C1C(=O)OC2CC(C)C3C=CC(=O)C3(C)C(O)C12 (centres undefined)	·	·	·	·	·	–
COC(=O)[C@H]1[C@H](CO)[C@H]2Cn3c(ccc(C4=CCCC4)c3=O)[C@@H]1N2Cc1ccccn1	·	·	·	–	–	·
COC(=O)[C@H]1[C@H](CO)[C@H]2Cn3c(ccc(-c4ccccc4F)c3=O)[C@@H]1N2	–	·	·	–	–	·
COC(=O)[C@@H]1[C@@H](CO)[C@@H]2Cn3c(ccc(C4=CCCCC4)c3=O)[C@H]1N2C(=O)NC(C)C	·	·	–	–	–	·
O=C1NC(=O)C2(Cc3ccccc3N3CCCC32)C(=O)N1 (centres undefined)	61.3	99.4	·	–	·	–
Cc1c(CC(=O)N2C[C@H]3C[C@@H](C2)c2cccc(=O)n2C3)c(=O)oc2c(C)c(O)ccc12	·	89.4	–	–	–	·
CC(=O)Nc1ccc(C=C2C(=O)NC(=O)NC2=O)cc1	63.2	·	–	·	–	–
COc1cc2c(cc1O)CC1c3c(cc(O)c(OC)c3-2)CCN1C (centres undefined)	·	98.9	–	–	–	·
C[C@H]1CN([C@@H](C)CO)C(=O)CCCn2cc(nn2)CO[C@H]1CN(C)C(=O)Oc1cccc2ccccc12	·	·	–	·	·	·
N#Cc1cccc(-c2ccc([C@@H]3[C@@H](CO)N4CCCCN(C(=O)Cc5ccccc5)C[C@H]34)cc2)c1	·	·	–	–	–	·
Oc1ccccc1-[n+]1c(-c2ccccc2)cc(-c2ccccc2)cc1-c1ccccc1	–	–	–	–	–	·
COC(=O)[C@H]1N[C@H]2c3ccc(C4=CCCC4)c(=O)n3C[C@H]2[C@@H]1CO	·	·	·	–	–	·
CCN1CCN(Cc2cc(Br)cc(Br)c2O)CC1	–	98.6	·	–	·	–
CNC(=O)Oc1ccc(N(C)C)cc1C(C)C	–	92.2	–	–	–	–
COC(=O)[C@@H]1[C@@H](CO)[C@@H]2Cn3c(ccc(-c4cccnc4)c3=O)[C@H]1N2S(=O)(=O)c1ccccc1C	–	·	·	–	–	·
O=C(O)Cn1cc(/C=C2\C(=O)NC(=O)N(c3ccc(Cl)cc3)C2=O)c2ccccc21	–	–	–	–	–	–
N#CC1=C(N)Oc2c(c(=O)oc3ccccc23)C1c1cccnc1 (centres undefined)	–	–	·	·	·	–
O=C1C(=O)c2cccc3cccc1c23	–	–	–	·	–	–
Cc1c(CCC(=O)N2C[C@H]3C[C@@H](C2)c2cccc(=O)n2C3)c(=O)oc2c(C)c(O)ccc12	·	·	–	–	–	·
CNC(=O)Oc1cccc2ccccc12	–	–	–	–	–	–
C=C1C(=O)O[C@@H]2C[C@@H](C)[C@@H]3C=CC(=O)[C@@]3(C)[C@@H](OC(=O)CC(=O)O[C@H]3[C@@H]4C(=C)C(=O)O[C@@H]4C[C@@H](C)[C@@H]4C=CC(=O)[C@]43C)[C@H]12	108.9	–	–	–	–	·
O=C(Cc1ccccc1)N1CCCCN2[C@@H](CO)[C@@H](c3ccc(-c4ccccc4)cc3)[C@@H]2C1	·	·	–	–	–	·
CCCCCCn1c(=O)c(C(=O)Nc2ncccc2C)c(O)c2ccccc21	83.4	–	–	–	–	–
O=C1NC(=O)N(c2ccc(Cl)cc2)C(=O)/C1=C\c1ccc(Sc2nc3ccccc3[nH]2)o1	–	–	–	·	69.2	–
SMILES	HIV Env fusion	ALR H2O2 inh	F508del corr	PglD DTNB	CASP6 VEID inh	NSD2 inh
O=C(O)[C@@H]1[C@@H](CO)[C@@H]2Cn3c(cccc3=O)[C@H]1N2C(=O)c1ccccc1	·	·	·	–	–	·
O=C1C(=O)c2ccccc2-c2ccccc21	90.6	–	–	–	53.8	·
CC=Cc1ccc2n(c1=O)C[C@H]1[C@H](CO)[C@@H](C(=O)OC)[C@@H]2N1CC1CCOCC1 (mixture of isomers)	?	·	·	–	–	·
CC(C)NS(=O)(=O)c1ccc(OCC(=O)N2CCN(Cc3ccc4c(c3)OCO4)CC2)c(Cl)c1	74.2	–	·	–	–	–
O=C1CNC[C@H]2[C@@H](c3ccc(Br)cc3)[C@@H](CO)N12	·	·	–	·	–	·
CN1C(=O)C(Cc2ccccc2)C(=O)N(C)C1=O	–	·	–	·	–	–
CCCC/C(=N\O)c1c[nH]c2ccccc12	·	89.2	·	–	·	–
Cc1ccccc1-[n+]1c(-c2ccccc2)cc(-c2ccccc2)cc1-c1ccccc1	67.8	–	–	–	–	·
CN1C(=O)N(C)C(=O)C2(Cc3c(ccc4ccccc34)N(C)C2)C1=O	–	98.8	·	–	·	–
CCOC(=O)[C@@H]1[C@@H]2NC(=S)N(C)[C@@]1(COCc1ccc(OC)cc1)Oc1ccccc12	–	·	–	–	–	·
CCN1CCN(Cc2cc(Br)ccc2O)CC1	?	–	·	–	·	–
O/N=C/c1c[nH]c2ccccc12	·	·	·	·	·	–
CCCC/C(C)=C/[C@@H](NP(=O)(c1ccccc1)c1ccccc1)c1ccccc1	84.1	–	–	–	–	·
N#CC1=C(N)Oc2c(c(=O)sc3ccccc23)C1c1ccncc1 (centres undefined)	–	95.4	–	·	–	–
O=C(Cc1cccnc1)N1CCCCN2[C@@H](CO)[C@@H](c3ccc(C#CC4CC4)cc3)[C@@H]2C1	·	·	–	–	–	·
C[C@]12CCC(OC(=O)CCC(=O)O)CC1=CCC1C2CC[C@]2(C)C(=O)CCC12 (some centres undefined)	–	–	–	–	–	–
COc1ccccc1N1C(=O)NC(=O)/C(=C/c2ccc3c(c2)Cc2ccccc2-3)C1=O	–	–	–	·	–	–
CCCCCP(=O)(O)c1ccccc1	–	–	·	–	·	–
C=C1C(=O)O[C@H]2C[C@@H](C)[C@@H]3C=CC(=O)[C@@]3(C)C[C@H]12	–	·	–	·	74.3	·
O=C(Cc1ccccc1)N1CCCCN2[C@@H](CO)[C@H](c3ccc(C#CC4(O)CCCC4)cc3)[C@@H]2C1	·	·	–	–	–	·
COCCO[C@H]1CC[C@@]2(C)C(=CCC3C2CC[C@@]2(C)C3CC[C@]2(C)O)C1 (some centres undefined)	–	–	8.7	–	–	–
O=C(Cc1ccccn1)N1CCCCN2[C@H](CO)[C@@H](c3ccc(-c4ccc(F)cc4)cc3)[C@H]2C1	·	·	–	–	–	·
CC1(C)OC(c2ccccc2)=C/C(=C/C=C2C(=O)NC(=O)NC2=O)O1	–	–	14.0	·	–	–
CCCCn1c(=O)c(C(=O)Nc2ncccc2C)c(O)c2ccccc21	?	–	–	–	–	–
CN1C(=O)c2ccccc2NC(=O)C1Cc1ccccc1 (centres undefined)	·	97.5	–	–	–	·
